Measured values: PubChem BioAssay (NCI)
The panel holds about 83,000 compounds, 20% with a hit somewhere; the sample as a whole holds those more often.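 Cells were grown in 96-well plates and exposed to the test compound at a single concentration for 48 hours; results are reported as percent growth, with values below 10 considered active.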 Calls of active or inactive are those of the source.

These compounds were tested on A549/ATCC NSCLC (assay: NCI-60 one-dose screen, 48 h (100 = growth as untreated, 0 = no growth, -100 = all killed)). Conditions: 10 µM unless noted.

Row | SMILES | growth
1 | CCOC(=O)c1cc(C(=O)c2cc(OC)cc(OC)c2)n2ncccc12 | 35.3% (inactive)
2 | CO[C@H]1/C=C/O[C@@]2(C)Oc3c(C)c(O)c4c(O)c(c5c(nc6cc(C)ccn65)c4c3C2=O)NC(=O)/C(C)=C\C=C\[C@H](C)[C@H](O)[C@@H](C)C(O)[C@@H](C)[C@H](OC(C)=O)[C@@H]1C (stereo not given in full) | 104% (inactive)
3 | CN1CCN(Cn2nc(-c3cc(Cl)cc(Cl)c3Cl)oc2=S)CC1 | 104% (inactive)
4 | COC1=C(OC)C(=O)C(CCCCCCCCCCO)=C(C)C1=O | 96% (inactive)
5 | COCCn1cc(-c2nc(-c3cc4cccnc4n3C)cs2)c2cc(OC)ccc21 | 40.6% (inactive)
6 | O=C(/C=C/c1ccc(Cl)cc1)c1ccc(-n2cc(CN3CCN(c4cc5c(cc4F)c(=O)c(C(=O)O)cn5C4CC4)CC3)nn2)cc1 | 89% (inactive)
7 | Cc1ccc(S(=O)(=O)c2nc(-c3ccccc3)oc2S(C)=O)cc1 (stereo not given) | 69.8% (inactive)
8 | CNC(=O)c1cc(Oc2ccc3nc(NC(=O)Nc4ccc(F)cc4F)sc3c2)ccn1 | 44.8% (inactive)
9 | CCCCN(CCC#N)C(N)=O | 109% (inactive)
10 | COc1cccc(/C=C2\CCc3ccccc3C2=O)c1 | 85.1% (inactive)
11 | C#Cc1c(I)n(C2OC(CO[Si](C)(C)C(C)(C)C)C3OC(C)(C)OC32)c(=O)[nH]c1=O (stereo not given) | 92.6% (inactive)
12 | COc1cc(/C=C2\C(=O)N(CCOc3cc(O)c4c(=O)cc(-c5ccccc5)oc4c3)c3ccccc32)cc(OC)c1O | 85% (inactive)
13 | O=C1c2ccccc2-c2c1c1ccncc1c(=O)n2CCCn1ccnc1 | 56.3% (inactive)
14 | COc1cc(OCc2cccc(-c3ccccc3)c2C)cc(OC)c1CN1CCCCC1C(=O)NCCOCCOCCN (stereo not given) | 70.6% (inactive)
15 | COc1ccc(-c2cn(Cc3ccc4c(Br)cc(Br)c(O)c4n3)nn2)cc1 | 98.7% (inactive)
16 | O=c1c(Cc2ccc(F)cc2)cc(-c2ccccc2)nn1C/C(=N/O)c1ccccc1 | 24.2% (inactive)
17 | C1=C2CCCC3=Cc4ccccc4OC23Oc2ccccc21 | 32.7% (inactive)
18 | N/C(=N\c1nc2ccccc2s1)NC(=O)Nc1ccccc1 | 39% (inactive)
19 | C=C(C)[C@@H]1CC[C@]2(COCCCNCCCN)CC[C@]3(C)[C@H](CC[C@@H]4[C@@]5(C)CC[C@H](OCCCN)C(C)(C)[C@@H]5CC[C@]43C)[C@@H]12 | -66.6% (active)
20 | N#CC1=C(N)Oc2c(ccc3ccccc23)C1c1cc2ccccc2n2nnnc12 (stereo not given) | 33.4% (inactive)

Row | SMILES | growth
21 | CC(C)(C#N)c1cc(C(=O)Nc2cc(Nc3ncccc3-c3ncnc4nc[nH]c34)ccc2F)cc(C(F)(F)F)c1 | 49.7% (inactive)
22 | CN1CCN(CC(=O)N(C)c2ccc(N=C(c3ccccc3)c3c(O)[nH]c4ccc([N+](=O)[O-])cc34)cc2)CC1 | 46.7% (inactive)
23 | Cc1c(Cl)cccc1NC(=O)c1sc2nc3c(cc2c1N)CCCC3 | 39.1% (inactive)
24 | COC(=O)c1c(C)nc(C)c2c1C(=O)C(Br)=C(NCCN1CCOCC1)C2=O | 98.6% (inactive)
25 | COc1ccccc1NC(=O)n1c(=O)cc(C)c2ccc(O)cc21 | 105% (inactive)
26 | C#CCOC(=O)C(N)CSSCC(N)C(=O)O (stereo not given) | 98.2% (inactive)
27 | CN(C)CCOc1nc2c3cc([N+](=O)[O-])ccc3nn2c2ccccc12 | 12.7% (inactive)
28 | CC(=O)Oc1ccccc1C(=O)N(Cc1ccc2c(Cl)cc(Cl)c(O)c2n1)c1ccccc1 | 29.2% (inactive)
29 | C=CCOC(=O)C1=C(C)N(CC)C(=O)N(CC)C1c1c(Cl)n(C)c2ccccc12 (stereo not given) | 63.7% (inactive)
30 | CNC(=O)c1cc(Oc2ccc3nc(NC(=O)c4cc(C(F)(F)F)cc(C(F)(F)F)c4)sc3c2)ccn1 | 17.8% (inactive)
31 | COc1cc(C2=Nc3c(N)nc(N)nc3NC(c3cccc(Nc4ccnc5cc(C(F)(F)F)ccc45)c3)C2)cc(OC)c1OC (stereo not given) | 73.6% (inactive)
32 | c1ccc2[nH]c(-c3ccc(-c4nccc5c4[nH]c4ccccc45)cc3)nc2c1 | 45.7% (inactive)
33 | COc1ccc(/C=C2/CCc3cc4ccc(OC)cc4[o+]c32)c(O)c1 | 94.9% (inactive)
34 | Cc1c(-c2cnc3ccc(Cl)cc3c2C(=O)O)nnn1-c1ccc(Cl)cc1 | 97.1% (inactive)
35 | COc1ccc(NC(=O)c2ccc(NC3=C(c4ccc(Cl)cc4)C(=O)NC3=O)cc2)cc1 | 71.2% (inactive)
36 | O=C1CC2C=CCN2C=C1NC(=O)c1ccccc1 (stereo not given) | 92.6% (inactive)
37 | COc1cccc(CNc2nnc(C)c(C)n2)c1O | 93.7% (inactive)
38 | COc1cc2c(c(OC)c1OC)CCC(c1cccc(C(=O)Nc3ccc([N+](=O)[O-])cc3)c1)O2 (stereo not given) | 55.2% (inactive)
39 | CO[C@]12C=C/C(=C(/C(=O)OCc3cccnc3)C(=O)CCCCCCCC[C@]3(OC)C=C/C(=C(/C(=O)OCc4cccnc4)C(=O)CCCCCCCC1)O3)O2 | -19.6% (active)
40 | O=c1cc(-c2nccc3c2[nH]c2ccccc23)c2cc(Cl)ccc2o1 | 42.3% (inactive)
